miR122 inh = miR-122 Renilla sensor signal increase in Huh7, primary screen, miR-122 inhibitor project, cell-based, single point, plate reader | Huh7 miR-122 Renilla luciferase sensor, 48 h; neutral wells = 0, positive control = 100 | activation (reporter increase), % at 12.5 µM | actives 0.3% (n = 340,000);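 active = mean replicate activation score at least 90 and every replicate individually at or above 90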;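 note: higher luciferase means less miR-122 activity so hits act as miR-122 inhibitors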
HIV Env fusion = inhibitors of HIV-1 Env-driven cell-cell fusion, primary screen, HeLa-JRFL effector, CEM21 target cells, luciferase | inhibition, % at 12.3 µM | actives 1.1% (n = 360,000) | AID 651610, 2012;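 active = mean replicate inhibition score of at least 50 and every replicate individually at or above 50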;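 note: 0% = plate neutral controls and 100% = maraviroc near 300 nM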
Statin myotox sup = suppressors of statin myotoxicity in C2C12 myotubes, primary screen, cell-based, single point, plate reader; C2C12 myotubes + simvastatin, ATP luminescence, 48 h; scaled: DMSO 0, geranylgeraniol control 100; rescue of ATP level, % at 7.49 µM; actives 0.78% (n = 330,000); AID 602340, 2012;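 active = mean ATP rescue above about 67%, or every replicate alone reaching that limit, limit read from the data, passing the limit was not always enough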;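 note: myotubes were challenged with 10 µM simvastatin during compound exposure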
PAX8 reporter = inhibitors of PAX8-driven TPO luciferase reporter, primary screen, RMG-I cells, single concentration. inhibition, % at 12.6 µM. AID 652154, 2013. actives 1.2% (n = 360,000). SteadyGlo, 24 h;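 active = mean replicate inhibition at least 60% with every replicate also reaching 60%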;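 note: luciferase light reporting Pax8 driven TPO promoter activity; plate controls were median of neutral control wells for no effect and mitoxantrone controls for full effect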
INS-1E GSIS act = GLuc luminescence reporter in INS-1E cells, primary screen for activators of glucose-dependent secretion of insulin. INS-1E GLuc reporter insulin secretion, 2-3 h. activation, % at 16.6 µM. actives 0.61% (n = 370,000);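 active = lowest replicate activation of at least 40%, so every replicate reaches that level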;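 note: 0% = median of neutral control wells and 100% = median of IBMX positive control wells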
EWS-Fli inh = EWS/Fli-driven NR0B1 reporter inhibitors, primary screen, A673 cells, NR0B1 luciferase, luminescence, MLPCN library. inhibition, % at 12.6 µM. actives 0.67% (n = 350,000). viability-normalised;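 active = mean inhibition of at least 50% after viability correction, with every replicate also passing that limit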;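 note: firefly luciferase signal divided by Alamar Blue viability fluorescence both relative to DMSO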
An asterisk follows results filed as active; ? = inconclusive; nt = no result shown; ! = a repeat was not active; [ ] = dose if it differs, or a comment. This is a sample that favours compounds with a hit; in the whole collection about 3.1% have one here.

SMILES | miR122 inh | HIV Env fusion | Statin myotox sup | PAX8 reporter | INS-1E GSIS act | EWS-Fli inh
CC(=O)Nc1ccc(Nc2nnc(-c3ccc(C)c(S(=O)(=O)NCC4CCCO4)c3)c3ccccc23)cc1 (stereo not drawn) | 28.6 | 3.1 | 2.7 | -7.2 | nt | 10.1
C[C@@H]1CN([C@@H](C)CO)C(=O)Cc2cc(NC(=O)Cc3cn(C)c4ccccc34)ccc2O[C@H]1CN(C)Cc1ccc(Oc2ccccc2)cc1 | -7.5[16.7 µM] | -10.2[16.7 µM] | 76.2* | 85.6* | 1.2 | 29.0
N#C[C@H]1[C@@H](c2ccc(-c3ccccc3)cc2)[C@@H](CO)N1S(=O)(=O)Cc1ccccc1 | nt | 62.5*[16.7 µM] | 33.9 | 9.0 | -25.1 | 4.5
CC(=O)N1CCOc2ccc(S(=O)(=O)NCCc3cccc(C)c3)cc21 | 116.5* | 6.1 | 9.0 | -1.5 | nt | 0.9
NCC[C@@H]1CC[C@@H](NC(=O)C2CCCC2)[C@@H](CO)O1 | -1.8[16.7 µM] | 3.9[16.7 µM] | -0.1 | 13.7 | 16.3 | 1.0
C[C@@H]1CN([C@H](C)CO)C(=O)c2cc(C#Cc3ccccc3)cnc2O[C@H]1CN(C)C(=O)CN(C)C | -7.8[16.7 µM] | 17.9[16.7 µM] | -15.9 | nt | 7.0 | 2.9
CCNC(=O)C[C@H]1CC[C@@H]2[C@@H](COc3ccc(NC(=O)Nc4cccc(OC)c4)cc3C(=O)N2C)O1 | 13.3[16.7 µM] | 58.5*[16.7 µM] | 22.8 | -15.7 | -2.9 | -11.3
Cc1noc(C)c1S(=O)(=O)N(C)C[C@@H]1OCCCC[C@H](C)Oc2ccc(NC(=O)Nc3ccc(C(F)(F)F)cc3)cc2C(=O)N([C@H](C)CO)C[C@H]1C | -1.5[16.7 µM] | 69.9*[16.7 µM] | nt | nt | -15.0 | -0.2
C[C@@H]1CN([C@H](C)CO)C(=O)c2cc(NC(=O)Nc3ccccc3)ccc2O[C@H]1CN(C)CC1CCCCC1 | -0.6[16.7 µM] | nt | -9.5 | 21.2 | -6.9 | 5.8
Cc1ccc2nc(NC(=O)CCCC(=O)O)sc2c1 | 0.9 | 68.6* | -1.9 | 2.1 | 3.3 | 81.3*
COc1ccc(CN(C)C[C@@H]2OCCCC[C@H](C)Oc3ccc(NC(=O)Nc4c(C)noc4C)cc3C(=O)N([C@@H](C)CO)C[C@@H]2C)cc1 | 3.4[16.7 µM] | -17.5[16.7 µM] | nt | 2.3 | 18.7 | -0.4
COc1cccc(C(C)(O)c2nc(-c3ccc(S(C)(=O)=O)cc3)cs2)c1 (stereo not drawn) | 1.6 | 64.0* | -14.2 | 28.0 | nt | 9.1
COc1ccccc1S(=O)(=O)N[C@@H]1CC[C@@H](CCNC(=O)C2CCCC2)O[C@H]1CO | -1.0[16.7 µM] | -46.6[16.7 µM] | 0.1 | -14.9 | 6.0 | 0.9
COc1ccc(Br)cc1C(=O)Nc1cccc(C)c1 | -2.6 | nt | nt | nt | 51.5* | nt
Cc1ccc(-c2nn3c(C)nnc3s2)cc1NC(=O)c1ccc(-c2ccc(Cl)cc2Cl)o1 | -7.7 | 114.6* | -18.5 | nt | 97.2 | nt
OC(CNCCC1C=Nc2ccccc21)Cn1c2ccc(Cl)cc2c2cc(Cl)ccc21 (stereo not drawn) | -55.1 | 2.5 | nt | -10.6 | 647.4* | nt
C[C@H]1CN([C@@H](C)CO)C(=O)c2cccc(NS(=O)(=O)c3cccs3)c2O[C@@H]1CN(C)Cc1ccc(C(F)(F)F)cc1 | 118.9*[16.7 µM] | 8.0[16.7 µM] | 3.6 | -5.7 | -10.2 | 2.8
Cc1ccc(OCc2nnc(SCc3nc4ccccc4[nH]3)n2Cc2ccco2)cc1 | 3.9 | nt | 6.1 | nt | -42.7 | nt
CN(CCO)c1nc(NCc2ccccc2)c2cnn(C)c2n1 | -5.1 | 25.9 | 3.6 | -0.3 | 40.6* | -5.5
COc1ccc(C(=O)N2[C@@H](C(C)C)COc3cc(Br)ccc3S2(=O)=O)cc1 | -4.3 | nt | 0.1 | 65.2* | -10.0 | -0.8
Cc1ccc(S(=O)(=O)N(C)C[C@@H]2Oc3ccc(NS(=O)(=O)c4c(C)noc4C)cc3CC(=O)N([C@H](C)CO)C[C@@H]2C)cc1 | -8.8[16.7 µM] | 61.7*[16.7 µM] | -13.5 | 3.5 | -15.5 | 4.7
CO[C@H]1CN(C)C(=O)c2cccc(C#N)c2OCC[C@H]2CC[C@H](OC)[C@@H](CN(C)C(=O)[C@H]1C)O2 | nt | 9.7[16.7 µM] | 1.8 | -13.8 | -1.4 | 4.1
C[C@@H]1CN([C@H](C)CO)C(=O)c2cc(NC(=O)Nc3ccc(F)cc3)ccc2O[C@H]1CN(C)Cc1ccc(-c2ccccc2)cc1 | -2.5[16.7 µM] | -14.8[16.7 µM] | nt | nt | 16.5 | 10.7
COc1ccccc1-c1ccc2n(c1=O)C[C@@H]1[C@@H](CO)[C@H](C(=O)N(C)C)[C@H]2N1C(=O)c1cccnc1 | -1.2[16.7 µM] | nt | -7.4 | -14.7 | -2.2 | -2.1
O=C1O[C@H](c2ccccc2)[C@H](c2ccccc2)N2[C@H]1[C@@H](C(=O)N1CCCCCCC1)[C@]1(C(=O)Nc3ccccc31)[C@H]2c1ccccc1OCCO | nt | 58.9*[16.7 µM] | nt | 78.6* | nt | 19.9
SMILES | miR122 inh | HIV Env fusion | Statin myotox sup | PAX8 reporter | INS-1E GSIS act | EWS-Fli inh
Cc1noc(C)c1NC(=O)NCC[C@@H]1CC[C@H](NC(=O)Nc2cccc(F)c2)[C@@H](CO)O1 | nt | -5.4[16.7 µM] | 7.5 | 2.5 | -14.2 | 5.9
COC(=O)Cc1ccc(NC(=O)c2ccc(C(C)(C)C)cc2)cc1 | -0.1 | 58.9* | nt | nt | -12.6 | nt
O=C(Nc1ccc([N+](=O)[O-])cc1)Nc1ccc(OC(F)F)c(Cl)c1 | nt | 42.6 | nt | 83.2* | 173.9* | nt
COc1ccc(Cl)cc1NC(=O)CN(C)CC(=O)Nc1cc(OC)c(OC)c(OC)c1 | nt | 3.3 | -5.6 | 20.2 | -16.9 | 61.8*
C[C@H](CO)N1C[C@H](C)[C@H](CN(C)C(=O)c2cccc(F)c2)Oc2cc(C#CC3CCCC3)ccc2S1(=O)=O | 3.4[16.7 µM] | 29.3[16.7 µM] | 22.2 | nt | -12.5 | 17.1
COC(=O)[C@@]1(Cc2ccccc2)[C@H]2C(=O)N(Cc3ccccc3)C(=O)[C@H]2[C@H]2CN=C(SCc3ccc(C#N)cc3)N21 | -5.4 | 69.2* | -19.4 | 34.1 | -18.6 | -1.8
COc1cccc(-c2cc3nc(-c4ccccc4)cc(N4CCN(C(=O)c5ccoc5)CC4)n3n2)c1 | -8.1 | 16.5 | -4.2 | 67.8* | -3.9 | 20.8
Cc1ccccc1-c1ccc2c(c1)O[C@@H](CN(C)C(=O)c1ccccn1)[C@H](C)CN([C@@H](C)CO)S2(=O)=O | 24.7[16.7 µM] | -7.8[16.7 µM] | -47.7 | -1.6 | -8.6 | 1.2
Fc1ccccc1NC(=S)NCCc1ccccc1 | 24.6 | nt | 156.0* | nt | nt | nt
Cc1ccc(Cn2ncc3c(N4CCN(c5ccc(C)cc5)CC4)ncnc32)cc1 | -6.5 | 90.9* | 2.8 | nt | nt | nt
Cc1cc(=O)n2c3c(c4c(cc13)c(CN(C)C)cc(=O)n4C)OC2 | -1.1 | -15.0 | nt | 103.6* | -23.7 | ?
O=C(COC(=O)c1cccs1)NCc1ccco1 | -6.3 | nt | 131.3* | nt | nt | nt
Cn1nnnc1Sc1ncnc2scc(-c3ccsc3)c12 | nt | -104.2 | 17.7 | 97.7* | 21.0 | 22.4
O=S(=O)(NCC1CCN(c2ccc(S(=O)(=O)N3CCOCC3)cc2)CC1)c1ccccc1 | nt | -8.9 | 3.3 | 18.5 | -16.9 | 11.6
CCCNC(=O)N1CCC2(CC1)CN(C(=O)NC1CCCC1)[C@H](CO)c1[nH]c3cc(OC)ccc3c12 | nt | nt | nt | 11.4 | 0.7 | 20.5
COc1ccc(C(=O)Nc2cccc(OC)c2)cc1 | -3.3 | nt | -8.5 | nt | 3.3 | -26.4
COc1ccc(-c2cc3nc(C)cc(N4CCN(C(=O)c5ccoc5)CC4)n3n2)cc1 | 0.8 | 5.6 | -4.9 | 0.1 | -23.7 | -12.0

Bioassay records deposited in PubChem by Broad Institute.
